Most compounds without a hit are left out; they make up all but 3.4% or so of the library.
PNC assembly inh: inhibitors of perinucleolar compartment assembly; PC3M PTB-GFP, PNC prevalence imaging, 16 h; hits give low values; activity change (PNC), negative = inhibition, % at 10 µM; 140,000 compounds, 3.1% hits; AID 2417;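 active means readout at or below -70, meaning at least 70% loss of cells showing the perinucleolar compartment, a nuclear body marking cancer cells; inconclusive means readout between -30 and a set limit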;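 further: plate controls were DMSO wells for no effect and camptothecin positive control wells for full effect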
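Read-out is percentage of cells bearing a perinucleolar compartment, from automated 20x imaging of fixed, Hoechst-stained PC3M PTB-GFP cells. Cells were seeded 4 h, then exposed 16 h to compound (23 nl of library stock) in duplicate plates.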
NPSR antagonist: antagonists of human neuropeptide S receptor cAMP signaling. Potency, µM (highest dose often 38.3 µM), without a hit: top-dose activity change, negative = inhibition, hits mostly inhibitors. AID 1461. 220,000 compounds, 1% hits. Q6W5P4. CHO-NPSR cells, cAMP TR-FRET, antagonist mode; further: potency means the concentration at half of the fitted maximal effect; on the % scale 0 is the no-effect control and ±100 the full control effect; nearly all actives have a fitted effect of over 50% in size
Target sequence (Q6W5P4 whole entry, looked up): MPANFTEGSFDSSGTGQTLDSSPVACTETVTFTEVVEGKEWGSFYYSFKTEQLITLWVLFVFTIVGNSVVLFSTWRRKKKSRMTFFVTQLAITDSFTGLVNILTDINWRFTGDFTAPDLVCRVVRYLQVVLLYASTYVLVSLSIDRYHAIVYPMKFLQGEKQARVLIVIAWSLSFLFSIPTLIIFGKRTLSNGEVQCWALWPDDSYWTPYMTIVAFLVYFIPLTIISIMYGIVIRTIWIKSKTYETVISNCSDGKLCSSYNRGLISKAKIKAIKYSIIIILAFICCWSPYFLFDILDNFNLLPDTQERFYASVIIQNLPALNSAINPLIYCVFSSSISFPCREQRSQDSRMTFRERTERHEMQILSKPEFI
IMPase Li inh: IMPase inhibition in cells with lithium potentiation; CHO-M1 cells, IP1 TR-FRET (IP-One), carbachol + lithium; Potency, µM (titrated, usually from 59.4 µM), for inactives: top-dose activity, negative = IMPase inhibition, most hits filed as inhibitors; 210,000 compounds, 0.35% hits; AID 1457;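 further: IP1 builds up when IMPase is blocked and the TR-FRET signal falls; potency means the concentration at half of the fitted maximal effect; plate controls were basal vehicle for no effect and high inhibitor control for full effect; nearly all actives have a fitted effect of over 50% in size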
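CHO cells stably expressing M1 receptor (2000/well) were cultured 16–30 h, then exposed to compounds with a small lithium addition for 30 min at 37C. IP1 was measured by TR-FRET competition; AC50 from Hill fits.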
HTT ATP protect: Huntington cell model cytoprotection by ATP luminescence; PC12 HTT-Q103 induced, cytoprotection, ATP luminescence, 40 h; Potency, µM (highest dose often 56.4 µM), inactives show cytoprotection (ATP increase), usual class: activators; 230,000 compounds, 0.14% hits; AID 1471; further: potency means the concentration at half of the fitted maximal effect; % of control where 0% means no effect; nearly all actives have a fitted effect of over 45% in size
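Compounds added alongside 100 nM tebufenozide, which induces toxic Q103 huntingtin exon 1-GFP in stable PC12 cells; surviving cells quantified by luminescent ATP measurement. Medium: phenol red-free DMEM, 5% equine and 5% calf serum.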
IMPase inh: membrane-permeable compound that blocks inositol monophosphatase | CHO-M1 cells, IP1 accumulation, HTRF TR-FRET ratio | inhibition (IP1 accumulation), % at 46.1 µM | 120,000 tested, under 10 active | AID 901; active means well fitted curve in the direction sought with a large enough effect in the signal ratio, not every such curve was filed as active; inconclusive means small, poorly fitted or top-dose-only effect, or a change in a side signal; inactive means no such curve, though single readings can be large or run the other way; the % refers to the signal ratio;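 further: cells stimulated with carbachol in lithium chloride buffer; plate controls were DMSO basal wells for no effect and reference inhibitor wells for full effect; higher means more IMPase inhibition seen as more IP1 and lower FRET ratio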
Target sequence (P97697 whole entry, looked up): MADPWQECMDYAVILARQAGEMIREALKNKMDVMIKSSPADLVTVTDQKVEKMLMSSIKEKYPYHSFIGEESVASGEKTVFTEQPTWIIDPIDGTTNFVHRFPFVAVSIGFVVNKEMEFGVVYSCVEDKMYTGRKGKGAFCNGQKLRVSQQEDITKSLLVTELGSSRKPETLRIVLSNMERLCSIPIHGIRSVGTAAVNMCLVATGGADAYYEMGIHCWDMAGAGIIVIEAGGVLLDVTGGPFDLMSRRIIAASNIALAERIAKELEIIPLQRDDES
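The IP-One HTRF competitive assay in carbachol-stimulated CHO-M1 cells quantifies cellular IP1. Compounds spanned up to 46 uM final, and activity is expressed as AC50 from concentration-response fits of the ratio and donor data.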
HttQ103 aggreg: inhibitors of mutant huntingtin aggregate formation in PC12 cells. PC12 HttQ103-GFP aggregates, Acumen cytometry, 40 h. Potency, µM (doses to about 46.1 µM), for inactives: top-dose activity change, negative = inhibition, most hits filed as inhibitors. 220,000 compounds, 1.1% hits. AID 1688; further: potency means the concentration at half of the fitted maximal effect; on the % scale 0 is the no-effect control and ±100 the full control effect; nearly all actives have a fitted effect of over 60% in size
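PC12 cells with ecdysone-inducible HTT exon1 Q103-GFP, induced by 100 nM tebufenozide, given compounds in a concentration series. GFP aggregates (1–25 um, 6 SD above background) counted in lysates by laser-scanning cytometry, 488 nm excitation.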
* = called active by the depositor; [ ] = another dose, or the depositor's remark. Unless noted, the call rests on the fitted dose curve; in most records, active means well fitted curve in the direction sought with a large enough effect; inconclusive means small, poorly fitted or top-dose-only effect, or another doubt; inactive means no such curve, though single readings can be large; an effect the other way counts as inactive or inconclusive.

COc1cc2nc(N3CC=[N+](C(=O)c4ccco4)CC3)nc(N)c2cc1OC was read as HTT ATP protect -76.1%[1.9 µM] and IMPase inh 1.8.
For CCOC(=O)c1c(C)nc2sccn12 the results were PNC assembly inh 59.1, NPSR antagonist 11.6%[46.1 µM], IMPase Li inh 4.2%[38.3 µM], HTT ATP protect 7.9%, IMPase inh -5.2 and HttQ103 aggreg -2.0%.
For CCOC(=O)C1CCN(c2c(NCc3ccc(C(=O)O)cc3)c(=O)c2=O)CC1 the results were HTT ATP protect -5.2%.
Screening Oc1ccc(-c2nc(-c3ccc(O)c(O)c3)cs2)cc1 returned PNC assembly inh -101.0*, NPSR antagonist -10.5%[46.1 µM], IMPase Li inh 4.9%[38.3 µM], HTT ATP protect -33.3%, IMPase inh -1.0 and HttQ103 aggreg 16.2%.
`CC1CCN(C(=O)c2ccc(S(=O)(=O)Cc3cccc(F)c3)c([N+](=O)[O-])c2)CC1` gave PNC assembly inh 6.8, NPSR antagonist 4.2%, IMPase Li inh 2.1%, HTT ATP protect 9.5%[10 µM] and HttQ103 aggreg inconclusive.
Screening N#Cc1c(N)nc(SCC(=O)NC2CCCCC2)c(C#N)c1-c1ccc(Cl)cc1 returned PNC assembly inh inconclusive, NPSR antagonist inconclusive, IMPase Li inh 15.8µM*, HTT ATP protect -19.1%, IMPase inh -4.9 and HttQ103 aggreg 10.4%[9.22 µM].
N/C(=N\OC(=O)C(c1ccccc1)c1ccccc1)c1ccccn1 was read as PNC assembly inh inconclusive, NPSR antagonist -21.9%[46.1 µM], IMPase Li inh 6.9%, HTT ATP protect -5.5%[10 µM] and HttQ103 aggreg -3.6%.
Screening O=C(Nc1ccc(-c2cn3ccsc3n2)cc1)C1COc2ccccc2O1 (stereo not drawn) returned PNC assembly inh -94.5*, NPSR antagonist inconclusive, IMPase Li inh -1.4%[38.3 µM], HTT ATP protect -38.0%, IMPase inh 10.6 and HttQ103 aggreg -3.1%.
Screening O=C(CSc1cccc2cccc(Cl)c12)OCC(=O)N1CCN(C(=O)c2ccco2)CC1 returned PNC assembly inh -7.8, NPSR antagonist -12.6%[46.1 µM], IMPase Li inh 10µM*, HTT ATP protect 9.1%, IMPase inh -27.0 and HttQ103 aggreg -4.9%[9.22 µM].
Screening CCN1/C(=C/c2ccc3cc(C)ccc3[n+]2CC)Sc2cc(C)c(C)cc21 returned NPSR antagonist inconclusive, IMPase Li inh -17.3% and HTT ATP protect -63.6%[10 µM].
For COc1ccc(-c2nc3cnc(OC)nc3n(CCc3ccccc3)c2=O)cc1 the results were IMPase Li inh 7.08µM* and HTT ATP protect -23.1%.
`COCCn1c(=O)c(-c2ccc(F)c(F)c2)nc2cncnc21` gave IMPase Li inh 5.5% and HTT ATP protect -6.0%.
CCOC(=O)C1=C(C)n2c(s/c(=C/c3cccc([N+](=O)[O-])c3)c2=O)=NC1c1ccc(O)c(OC)c1 (stereo not drawn) was read as PNC assembly inh -28.0, NPSR antagonist 7.94µM*, IMPase Li inh 29.2%[38.3 µM], HTT ATP protect -101.3%, IMPase inh 2.5 and HttQ103 aggreg inconclusive.
Screening Cc1ccc2nc(NC(=O)C3CCN(S(=O)(=O)c4cccs4)CC3)sc2c1 returned PNC assembly inh 13.2, NPSR antagonist -16.3%[46.1 µM], IMPase Li inh 7.3%[38.3 µM], HTT ATP protect 3.55µM*, IMPase inh -6.2 and HttQ103 aggreg -24.2%.
O=C(C(Sc1ccccc1)c1ccccc1)N1CCN(c2ccccc2F)CC1 (stereo not drawn) was read as PNC assembly inh -4.7, NPSR antagonist inconclusive, IMPase Li inh 15.1%[38.3 µM], HTT ATP protect -58.3%, IMPase inh 2.4 and HttQ103 aggreg 10µM*.
COC(=O)C1=C(C)OC(N)=C(C#N)C1c1ccc(OC)c(CSc2ccccn2)c1 (stereo not drawn) was read as PNC assembly inh -87.2*, NPSR antagonist -11.6%[46.1 µM], IMPase Li inh 26.7%[38.3 µM], HTT ATP protect 5.6%[10 µM], IMPase inh 15.6[1.84 µM] and HttQ103 aggreg -2.9%.
Screening O=C(Nc1nc(-c2cccs2)cs1)c1ccc(S(=O)(=O)N2CCCCC2)cc1 returned PNC assembly inh -15.2, NPSR antagonist 7.2%[46.1 µM], IMPase Li inh 7.3%[38.3 µM], HTT ATP protect 1.0%[10 µM], IMPase inh -0.9 and HttQ103 aggreg 9.8%.
`CC1CCN(S(=O)(=O)c2cccc(C(=O)O)c2)CC1` gave PNC assembly inh 28.0, NPSR antagonist 11.5%[46.1 µM], IMPase Li inh 22.7%[38.3 µM], HTT ATP protect 4.0%, IMPase inh 0.3 and HttQ103 aggreg 23.1%.
For O=C(Cc1ccccc1)Nc1ccc(Br)c(Cl)c1 the results were PNC assembly inh -82.1*, NPSR antagonist -13.9%, IMPase Li inh 12.1%, HTT ATP protect -4.6%[10 µM] and HttQ103 aggreg 5.4%.
For CCOC(=O)C1CCCN(C(=O)c2cnn3c(C(F)(F)F)cc(-c4ccccc4)nc23)C1 (stereo not drawn) the results were PNC assembly inh 4.9, NPSR antagonist -15.0%[46.1 µM], IMPase Li inh 34.7%[38.3 µM], HTT ATP protect 0.1%, IMPase inh inconclusive and HttQ103 aggreg 3.6%.
`O=C(NCC1COc2ccccc2O1)C1CCCN(S(=O)(=O)c2cnc[nH]2)C1` (stereo not drawn) gave PNC assembly inh -92.8*, NPSR antagonist 9.3%[46.1 µM], IMPase Li inh 13.6%[38.3 µM], HTT ATP protect 16.2%[10 µM], IMPase inh 10.7 and HttQ103 aggreg 10.8%.
`CCCCCC(=O)NC(NC(=S)N1CCOCC1)C(Cl)(Cl)Cl` (stereo not drawn) gave PNC assembly inh inconclusive, NPSR antagonist -15.4%[46.1 µM], IMPase Li inh 20.9%, HTT ATP protect 12.0%[10 µM], IMPase inh inconclusive and HttQ103 aggreg 14.0%.
Screening Cc1c(NS(=O)(=O)c2ccc3c(c2)OCCO3)cccc1-c1nc2cccnc2s1 returned PNC assembly inh inconclusive, NPSR antagonist inconclusive, IMPase Li inh 59.3%[38.3 µM], HTT ATP protect 30.1%[10 µM], IMPase inh 7.4 and HttQ103 aggreg 8.91µM*.
For COc1cccc(-c2cc(C(F)(F)F)nc(NCc3ccco3)n2)c1 the results were PNC assembly inh -100.0*, NPSR antagonist 10.2%[46.1 µM], IMPase Li inh 11.7%, IMPase inh 15.1 and HttQ103 aggreg inconclusive.
Screening CC(=O)Nc1ccc(NC(=O)CN(c2cccc([N+](=O)[O-])c2)S(C)(=O)=O)cc1 returned NPSR antagonist 7.5%, IMPase Li inh 7.6%, HTT ATP protect 14.8%[10 µM] and HttQ103 aggreg 5.9%[9.22 µM].
For COCCn1nnnc1CN1CCC(Cc2ccccc2)CC1 the results were PNC assembly inh -100.0*, NPSR antagonist 9.9%[46.1 µM], IMPase Li inh 2.2%, HTT ATP protect 3.6%[10 µM], IMPase inh -11.3 and HttQ103 aggreg -12.1%.
For O=C1CCCN1Cc1ncnn1-c1ccccc1 the results were PNC assembly inh -100.0*, NPSR antagonist 11.0%[46.1 µM], IMPase Li inh -1.6%, HTT ATP protect 4.9%[10 µM], IMPase inh 2.9 and HttQ103 aggreg -12.9%.
`COc1ccccc1-c1nn2c(C(F)(F)F)nnc2s1` gave PNC assembly inh 29.9, NPSR antagonist inconclusive, IMPase Li inh 7.94µM*, HTT ATP protect -6.2%[0.074 µM], IMPase inh -1.3 and HttQ103 aggreg -17.3%.
Screening CC(=O)Nc1ccc(O)c(-c2nc3ccccc3s2)c1 returned NPSR antagonist 9.7%, IMPase Li inh -3.5%, HTT ATP protect -32.9% and HttQ103 aggreg -22.5%.
`CCOc1ccc(OCc2ccc(C(=O)N/N=C(\C)c3ccccn3)cc2)cc1` gave NPSR antagonist -9.7%, IMPase Li inh 4.2%, HTT ATP protect -41.0%[10 µM] and HttQ103 aggreg inconclusive.
For COc1ccccc1CC(=N)N1C[C@@H]2C(=O)CCC(c3ccccc3)(c3ccccc3)[C@@H]2C1 the results were IMPase Li inh 22.3%, HTT ATP protect inconclusive and IMPase inh 11.0.
